According to PubChem BioAssay (NCI):
The panel holds about 83,000 compounds, 20% with a hit somewhere; the sample as a whole holds those more often.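 Plates (96-well) were seeded with cells, treated with compound at one concentration, and incubated for 48 hours before percent growth was determined.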 A number with no mark means an inactive call. Activity calls are given as the source filed them. Rule for the calls: active = growth percent below 10; inactive = the rest.

Experiments:
Assay in all cases: NCI-60 one-dose screen, 48 h (100 = growth as untreated, 0 = no growth, -100 = all killed)
Conditions in all cases: 10 µM unless noted
[1] = test system: HCT-15 colon
[2] = test system: HT29 colon
[3] = test system: SNB-75 CNS
[4] = test system: SNB-19 CNS
[5] = test system: U251 CNS
[6] = test system: PC-3 prostate
[7] = test system: SK-MEL-5 melanoma
[8] = test system: UACC-62 melanoma
[9] = test system: LOX IMVI melanoma
[10] = test system: SK-MEL-28 melanoma
[11] = test system: SK-MEL-2 melanoma
[12] = test system: EKVX NSCLC
[13] = test system: SN12C renal
[14] = test system: UO-31 renal
[15] = test system: TK-10 renal
[16] = test system: ACHN renal
[17] = test system: CAKI-1 renal
[18] = test system: A498 renal
[19] = test system: CCRF-CEM leukemia
[20] = test system: MOLT-4 leukemia

Structure (SMILES) | growth [1] | growth [2] | growth [3] | growth [4] | growth [5] | growth [6] | growth [7] | growth [8] | growth [9] | growth [10] | growth [11] | growth [12] | growth [13] | growth [14] | growth [15] | growth [16] | growth [17] | growth [18] | growth [19] | growth [20]
CCCCCCNC(=O)Oc1ccc(/C(=C(\C)c2ccc(Cl)cc2)c2ccc(OCCCN(C)C)cc2)cc1 | 8.75% (active) | 0.63% (active) | 79.1% | 79.8% | 42% | 79.6% | 86.2% | 96.9% | 39.5% | 97.2% | 92.1% | 83% | 90% | 55.4% | 75.8% | 94.3% | 96.2% | 85.7% | 70.7% | 37.3%
CC(=O)N1N=C(c2ccc(Nc3nc(Nc4ccc(F)cc4)nc(Nc4ccc(Cl)cc4)n3)cc2)CC1c1ccc(Cl)cc1 (stereo not given) | 93.4% | 106% | 70.1% | 83.5% | 94.7% | 68.8% | 105% | 99% | 89.8% | 121% | 109% | 87.3% | 107% | 56.8% | 110% | 83.1% | 83% | 88.9% | 110% | 98.2%
COc1ccc(OC)c(/C=C/C(=O)N/N=C/c2ccc(Cl)cc2)c1 | 29.4% | 6.49% (active) | 44% | 22.6% | 18.4% | 26.2% | 30.6% | 42.1% | 36.7% | 38.8% | 22.3% | 43.1% | 46.2% | 30.1% | 51% | 48.4% | 41.8% | 12.5% | 13.7% | 26.3%
Cc1nc2ccccc2c(/C=C/c2ccc(Cl)cc2)c1C(=O)/C=C/c1cccs1 | 52.1% | 52.8% | 56.7% | 86.7% | 77.5% | 54% | 76.6% | 68.4% | 79.6% | 95.7% | 90.9% | 80.9% | 72% | 54.3% | 125% | 78.3% | 46.2% | 40.9% | 59.6% | 54.7%
OC(COc1ccccc1Cl)CN1CCN(c2cccc(Cl)c2)CC1 (stereo not given) | 97.2% | 99.2% | 104% | 97.6% | 97.6% | 84.4% | 102% | 98.5% | 91.6% | 107% | 106% | 119% | 104% | 83.1% | 107% | 101% | 99.1% | 108% | 113% | 107%
CCOC(=O)c1cn2ncnc(Oc3ccc(NC(=O)NCCN(C)C)c(Cl)c3)c2c1C | 23.2% | 7.1% (active) | 99.1% | 82.8% | 70% | 68.6% | 60.9% | 21.7% | 10.3% | 37.6% | 112% | 79.3% | 63.9% | 62.1% | 105% | 84.5% | 65.8% | 57.5% | 43.4% | 53.9%
C=C1C(=O)O[C@H]2[C@H]1CC/C(COC(=O)NCCOCCOCC(=O)Nc1ccc(OC)c(C(N)=O)c1O)=C\CC[C@@]1(C)O[C@@H]21 | 85.4% | 37.2% | 80.1% | 77.8% | 70.5% | 51.4% | 84.9% | 44.4% | 57.2% | 47.1% | 72.5% | 84.1% | 66% | 74.9% | 45.5% | 40.8% | 82% | 92.5% | -4.37% (active) | 17%
CCCCC1CCCC12NC(=O)NC2=O (stereo not given) | 103% | 110% | 107% | 104% | 99.5% | 95% | 117% | 93.8% | 88.9% | 113% | 100% | 107% | 96% | 85.1% | 92.7% | 99.4% | 107% | 98.3% | 101% | 122%
COc1cc(C(=O)/C=C/c2sc(Cl)nc2Cl)cc(OC)c1OC | -57.2% (active) | 25.1% | 73.1% | 77.6% | 6.7% (active) | 50.8% | 88.7% | 85.1% | -86.5% (active) | 18.5% | 82.7% | 55.6% | 7.55% (active) | 67.2% | 94.3% | -94.7% (active) | 37.1% | 89.9% | 10.9% | 23.2%
Clc1ccc2c(c1)N(CCCN1CCCC1)c1ccccc1S2 | 17.6% | 21% | 75.4% | 58.1% | 36.9% | 18.6% | -86.5% (active) | -36.5% (active) | -52.5% (active) | 42.3% | 74% | 51.6% | 15% | 40.1% | 82.9% | 45% | 56% | 36.6% | 36.3% | 24.2%
CS(=O)(=O)Nc1cc(-c2ccc3ncnc(Nc4cccc(Cl)c4F)c3c2)cnc1Cl | 41.9% | 47.6% | 9.28% (active) | 46.4% | 33.6% | 41.4% | 24.7% | 8.37% (active) | 4.21% (active) | 24.6% | 28.4% | 44.7% | 37.4% | 28.8% | 34.8% | 66.5% | 19.8% | -32.5% (active) | 30.4% | 27.3%
BrCCCc1n(Cc2ccc3ccccc3c2)c2ccccc2[n+]1Cc1ccc2ccccc2c1 | -60.6% (active) | -50.8% (active) | -71.5% (active) | -33.3% (active) | -91.9% (active) | -69.1% (active) | -95.3% (active) | -76.2% (active) | -93.8% (active) | -75.8% (active) | -50.8% (active) | -10.7% (active) | -92.8% (active) | 52.8% | -85.7% (active) | 5.29% (active) | -90.7% (active) | -32.5% (active) | -41.6% (active) | -35.9% (active)
CCCCCCN1C(=O)/C(=c2\sc3n(c2=O)C2C(NN=3)N(CC)C(=O)N2CC)c2ccccc21 (stereo not given) | 1.65% (active) | -24.7% (active) | -38.4% (active) | 22.5% | -21.3% (active) | 15.2% | 26.8% | 30.7% | -23% (active) | 35.1% | 50.1% | 65% | 19.1% | -2.09% (active) | 3.21% (active) | -43% (active) | 4.26% (active) | -5.48% (active) | 37.8% | 49.4%
CCCCn1c(=O)c(-c2cc(-c3ccc(Cl)cc3)nc(-c3ccc(Cl)cc3)c2)cc2cc(C)ccc21 | 101% | 101% | 98.5% | 98.8% | 106% | 97.2% | 104% | 89.7% | 98.5% | 107% | 118% | 101% | 92.2% | 86.2% | 98.7% | 107% | 94.8% | 103% | 101% | 105%
C=CCc1cc(C)ccc1NC(C(=O)NCC(=O)OC)c1ccccc1 (stereo not given) | 91.8% | 98.4% | 88.9% | 105% | 97.8% | 89.1% | 102% | 95.4% | 103% | 101% | 96.4% | 93.9% | 91.4% | 80.6% | 106% | 98.5% | 88.1% | 94.6% | 105% | 97.1%
